Results: PubChem BioAssay (NCI)
About 83,000 compounds went through this panel and 20% of them were active in at least one assay; those are over-represented in the sample as a whole.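 96-well plates, one dose, 48 hours. Percent growth reported; active if below 10.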 A number with no mark means an inactive call. Active and inactive are the calls of the source.

Key:
Test in all cases: NCI-60 one-dose screen, 48 h (100 = growth as untreated, 0 = no growth, -100 = all killed)
Conditions in all cases: 10 µM unless noted
NCI-H23 lung = tested on: NCI-H23 lung
NCI-H226 lung = tested on: NCI-H226 lung
NCI-H322M lung = tested on: NCI-H322M lung
HOP-62 NSCLC = tested on: HOP-62 NSCLC
NCI-H460 lung = tested on: NCI-H460 lung
HOP-92 NSCLC = tested on: HOP-92 NSCLC
NCI-H522 lung = tested on: NCI-H522 lung
A549/ATCC NSCLC = tested on: A549/ATCC NSCLC
786-0 renal = tested on: 786-0 renal
COLO 205 colon = tested on: COLO 205 colon
DU-145 prostate = tested on: DU-145 prostate
K-562 leukemia = tested on: K-562 leukemia
MALME-3M melanoma = tested on: MALME-3M melanoma
MDA-MB-231 breast = tested on: MDA-MB-231 breast
RXF 393 renal = tested on: RXF 393 renal
SF-268 CNS = tested on: SF-268 CNS
SF-295 CNS = tested on: SF-295 CNS
SF-539 CNS = tested on: SF-539 CNS
UACC-257 melanoma = tested on: UACC-257 melanoma

SMILES | growth (NCI-H23 lung) | growth (NCI-H226 lung) | growth (NCI-H322M lung) | growth (HOP-62 NSCLC) | growth (NCI-H460 lung) | growth (HOP-92 NSCLC) | growth (NCI-H522 lung) | growth (A549/ATCC NSCLC) | growth (786-0 renal) | growth (COLO 205 colon) | growth (DU-145 prostate) | growth (K-562 leukemia) | growth (MALME-3M melanoma) | growth (MDA-MB-231 breast) | growth (RXF 393 renal) | growth (SF-268 CNS) [%] | growth (SF-295 CNS) | growth (SF-539 CNS) | growth (UACC-257 melanoma)
COc1ccc(C2=NC(=O)NC2c2ccc(OC)cc2)cc1 (stereo not drawn) | 68.3% | 74% | 132% | 42.3% | 72.9% | 26% | 54% | 82.8% | 38.6% | 58.7% | 88.5% | 21.2% | 75.5% | 73.9% | 108% | 73.3 | 79.7% | 62.4% | 105%
COc1cccc(-c2cnco2)c1OCc1c(C)c(COc2c(OC)cccc2-c2cnco2)c(C)c(COc2c(OC)cccc2-c2cnco2)c1C | 71.5% | 21.8% | 70.7% | 42.1% | 52.2% | -6.35% (active) | 33.9% | 51.8% | 2.94% (active) | 83.4% | 73.2% | 85% | 43.5% | 30.5% | 45.7% | 53.7 | 82.1% | 19.3% | 58.4%
CC(=O)Nc1ccc(C(=O)/C=C/c2ccccc2)cc1 | 96.1% | 83.5% | 88.9% | 101% | 98.3% | 47.8% | 53% | 76.3% | 58.3% | 102% | 89.8% | 79.9% | 104% | 93.2% | 97.4% | 85.4 | 104% | 96.6% | 70.3%
CO[C@H]1/C=C/O[C@@]2(C)Oc3c(C)c(O)c4c(c3C2=O)C(=O)C(/C=N/N(c2ccccc2)c2ccccc2)=C(NC(=O)/C(C)=C\C=C\[C@H](C)[C@H](O)[C@@H](C)[C@@H](O)[C@@H](C)[C@H](OC(C)=O)[C@@H]1C)C4=O | 5.83% (active) | 18.4% | 22.2% | -76.7% (active) | -50.7% (active) | -48.6% (active) | -24% (active) | 3.7% (active) | 3.91% (active) | -60.3% (active) | 12.9% | 7.47% (active) | -43.9% (active) | -40.1% (active) | -61.9% (active) | 14.9 | -72.3% (active) | -69.8% (active) | -22.5% (active)
Nc1c(C(=O)c2ccccc2)nnc2ncnn12 | 95.6% | 94.5% | 98.2% | 97% | 106% | 95.2% | 88.5% | 95.2% | 97.2% | 103% | 106% | 97.1% | 107% | 93% | 110% | 102 | 103% | 117% | 95.4%
Cn1ncc2c(Nc3ccc(Br)cc3)nc(Nc3ccc(Br)cc3)nc21 | 27.5% | 62.1% | 73% | 23.8% | 8.2% (active) | 7.66% (active) | 44.8% | 48.1% | -38.9% (active) | 64% | 68.3% | 11.4% | 55.4% | 17.7% | 64.1% | 57.6 | 40.2% | 64.9% | 82.6%
COc1cc(-c2cc(-c3ccc(Nc4nc(Nc5ccccc5)nc(Nc5ccc(Cl)cc5)n4)cc3)nc(N)n2)cc(OC)c1OC | 46.9% | 75.6% | 81.9% | 47.2% | 65.8% | 42.4% | 66.3% | 79.3% | 44% | 76.6% | 94.7% | 23.8% | 59.9% | 59% | 78.1% | 86.6 | 70.5% | 77.4% | 99.4%
COc1cc2c(O)n(CCCn3ccnc3)c3c4cnc5cccc(c(=O)c3c2cc1OC)c54 | 38.8% | 41.8% | 77.9% | 13.1% | 6.78% (active) | 28% | 18.7% | 35.6% | 7.01% (active) | 33.1% | 19.2% | 11.6% | 67.1% | 51.2% | 39.5% | 36.4 | 21.4% | 22.1% | 45.2%
CC1(C)CC(=O)c2c(ccc(C(=O)C[C@H](N)CO)c2N)O1 | 54.4% | 58.3% | 15% | 22% | 6.79% (active) | 53.7% | 46.2% | 34.7% | 77.5% | 47% | 38% | 37.1% | 48.6% | 54.6% | 44.1% | 34.2 | 42.9% | 23.7% | 49.1%
O[C@H]1CO[C@H]2[C@@H]1OC[C@@H]2Oc1ccc(Nc2ccnc(Nc3ccc(O[C@H]4CO[C@H]5[C@@H]4OC[C@@H]5O)c(Cl)c3)n2)cc1Cl | -1.73% (active) | 4.09% (active) | -4.12% (active) | -28.9% (active) | 1.27% (active) | -20% (active) | -4.53% (active) | 21.7% | 24.7% | 12% | 7.26% (active) | 5.05% (active) | 13.2% | 21.8% | – | 16.4 | 7.74% (active) | 8.89% (active) | 31.8%
COc1ccc(OC)c(Nc2nc3nonc3nc2Nc2cc(OC)ccc2OC)c1 | 50% | 50.3% | 68.6% | -12.8% (active) | 22% | 13.2% | 37.7% | 20.7% | -23.8% (active) | 93.7% | 55.5% | 75.5% | 29.9% | -1.9% (active) | 14.8% | 45.6 | 77.9% | 9.98% (active) | 52.1%
CN(C)c1ccc(-c2cc(-c3ccc(Nc4nc(Nc5ccccc5)nc(Nc5ccc(Cl)cc5)n4)cc3)nc(N)n2)cc1 | 48% | 59% | 66.3% | 33.1% | 41.7% | -3.41% (active) | 55.6% | 43.4% | 10.6% | 58.1% | 61.4% | 10.8% | 57% | 41.8% | 53.8% | 50.8 | 36.5% | 60.8% | 55.3%
COc1ccc(-c2cc(-c3ccc(Nc4nc(Nc5ccccc5)nc(Nc5ccc(Cl)cc5)n4)cc3)nc(N)n2)cc1 | 56.6% | 81.2% | 83.3% | 57.2% | 61.6% | 37.6% | 76.3% | 79.5% | 51.5% | 68.4% | 100% | 23.7% | 79.2% | 49% | 75.6% | 75.8 | 64.1% | 76.9% | 77.1%
COc1cc(/C=C/C(=O)c2ccc(Nc3nc(Nc4ccccc4)nc(Nc4ccc(Cl)cc4)n3)cc2)cc(OC)c1OC | 15.5% | 39.2% | 73.3% | 52.7% | 50.5% | 1.92% (active) | 77.3% | 84.5% | -25.4% (active) | 94.8% | 77% | 28.9% | 44.3% | 58.1% | 58.5% | 73.2 | 64.3% | 72.8% | 87.1%
NS(=O)(=O)c1cn(-c2ncnc3nc[nH]c23)ccc1=O | 94.2% | 78% | 94.5% | 94.9% | 112% | 82.7% | 51.2% | 36% | 96.9% | 100% | 103% | 84.6% | 82.9% | 89.3% | 130% | 93.3 | 49.3% | 105% | 138%
COc1ccc(NC(=O)C(=O)c2c[nH]c3ccc(F)cc23)cc1 | 97.8% | 101% | 73% | 103% | 90.7% | 99.2% | 85.1% | 78.7% | 56.1% | 104% | 88.9% | 90.6% | 115% | 95.5% | 103% | 94.7 | 102% | 108% | 101%
